From PubChem BioAssay (EPA / NIEHS) come the findings set out here.

Values joined by “and” are separate entries in the source; they are usually repeats but may differ in a detail not shown here. Identical values can stand only once. Results filed as inconclusive are left out. Active and inactive are the calls of the source. How the source made its calls: active means hit-call score of the fitted dose curve at least 0.9, where 1 is the maximum; inconclusive means response in the unintended direction; inactive means score below 0.9.

The AC50 is the concentration giving half of the maximal activity seen.

This test relates to turtle Thyroid Hormone Receptor, alpha (TRa), gene 101949057. Put plainly: ATG_trTRa_XSP2: Attagene TRANS-FACTORIAL Multi-Species (XSP1) HepG2 Assay for turtle Thyroid Hormone Receptor, alpha (TRa) (AID 2283834).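 Further: hits raise reporter mRNA over the DMSO baseline so AC50 marks activators.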 As to the method: ATG_XSP2_multi-species_TRANS is a cell-based, multiplexed assay created by modifying the existing Attagene TRANS-FACTORIAL system to include a panel of nuclear receptors from some or all the following species: human (Homo sapiens), mouse (Mus musculus), frog (Xenopus laevis), zebrafish (Danio rerio), chicken (Gallus gallus), and turtle (Chrysemys picta). The ECOTOX-FACTORIAL format uses HepG2, a human liver cell line, with measurements taken at 24 hours after chemical dosing in a 24-well plate. Xsp2 included 3 nM 6-alpha-fluorotestosterone and 1.5 nM norgestrel to stimulate the androgen receptor.ATG_trTRa_XSP2 is one of 29 assay components measured or calculated from the ATG_XSP2_multi-species_TRANS assay. It is designed to make measurements of mRNA induction, a form of inducible reporter, as detected with fluorescence intensity signals by Reverse transcription polymerase chain reaction (RT-PCR) and Capillary electrophoresis technology.The assay endpoint ATG_trTRa_XSP2 was analyzed in the positive analysis fitting direction relative to DMSO as the negative control and baseline of activity. Using a type of inducible reporter, measures of mRNA for gain-of-signal activity can be used to understand the reporter gene at the transcription factor-level as they relate to the gene TR. Furthermore, this assay endpoint can be referred to as a primary readout, because this assay has produced multiple assay endpoints where this one serves a reporter gene function. To generalize the intended target to other relatable targets, this assay endpoint is annotated to the nuclear receptor intended target family, where the subfamily is non-steroidal.
Human liver HepG2 cells are transiently transfected with multiple reporter transcription units (MRTUs) in 6-well plates using FuGene 6 reagent (Roche; 3 ml FuGene/1 mg DNA). The MRTU constructs are regulated by a cis-regulating element (promoter). […] A major difference between the CIS and TRANS system is that in CIS activities of endogenous TFs are measured, whereas the TRANS assay evaluates changes in activities of exogenous, chimeric NR-Gal4 proteins. […] At the end of 24 hour incubation, total RNA was isolated using TriZol reagent (Invitrogen). The isolated RNA is then reverse-transcribed using oligo(dT) primer and Mo-MLV reverse transcriptase (Invitrogen) with DNAse I (Ambion) treatment for 30 min. The one-tenth of the produced cDNA was amplified by PCR using Taq DNA polymerase (Invitrogen) and two reporter sequence-specific primers. The PCR products were fluorescently labeled by primer extension with 6-arboxyfluorescein (6-FAM) 5'-labeled reporter sequence-specific primer (2 min at 95 C, 20 s at 68 C and 10 min at 72 C) and these products were digested with 5U of HpaI (New England Biolabs) for 2h at 37 C. The fragments were purified using Qiaquick PCR columns (Qiagen), analyzed on an ABI 3130xL genetic analyzer (Applied Biosystems) with peak positions identified by using a set of X-rhodamine (ROX)-labeled MapMarker1000 molecular weight standards (BioVentures). The raw capillary electrophoresis data was processed using Attagraph software (Attagene).
For `Oc1ccc(C(c2ccc(O)cc2)C(Cl)(Cl)Cl)cc1`, the outcome was inactive.

Regarding `CCN(Cc1c(F)cccc1Cl)c1c([N+](=O)[O-])cc(C(F)(F)F)cc1[N+](=O)[O-]`, the compound was called inactive.

Consider `O=C(c1ccc(O)cc1O)c1ccc(O)cc1O`, for which the compound was called inactive.

For the compound `CC(C)CCCCCCc1ccc(O)cc1`, the outcome was inactive.

`CN(C)C(=O)Nc1ccc(Cl)c(Cl)c1`: the compound was classed as inactive.

On to `CCCCC(CC)CN1C(=O)C2C3C=CC(C3)C2C1=O` (configuration not stated), for which the result was inactive.

For the compound `N[C@@H](Cc1cc(I)c(Oc2ccc(O)c(I)c2)c(I)c1)C(=O)O`, the AC50 was 0.636 nM (active) and 73.3 nM (active).

As for `CC1(C)C(C=C(Cl)Cl)C1C(=O)OCc1cccc(Oc2ccccc2)c1` (configuration not stated), the compound was called inactive.

As to `C#C[C@]1(O)CC[C@H]2[C@@H]3CCC4=CC(=O)CC[C@@H]4[C@H]3CC[C@@]21CC`, the compound was called inactive.

For `CSC(=O)c1cccc2nnsc12`, the result was inactive.

Consider `CC(=O)S[C@@H]1CC2=CC(=O)CC[C@]2(C)[C@H]2CC[C@@]3(C)[C@@H](CC[C@@]34CCC(=O)O4)[C@H]12`, for which the outcome was inactive.

In the case of `CC(C)(c1ccc(O)cc1)c1ccc(O)cc1`, the outcome was inactive.
